Source: PubChem
ClpP mod = qHTS Assay for Activators of ClpP; 340,000 tested, 1.9% active; purified B. subtilis ClpP, FRET peptide cleavage, 20 min; ATP-dependent Clp protease proteolytic subunit (Bacillus subtilis (strain 168)), P80244; Potency, µM (series often up to 57.5 µM), without a hit: at the top dose activity change, negative = active; active = well fitted falling curve with a large enough effect; inconclusive = small, poorly fitted or top-dose-only effect; inactive = no such curve, though single readings can be large or run the other way; note: potency is the fitted concentration of half-maximal effect; the source files actives as falling curves though it sought activators and does not explain the sign; nearly all actives have a fitted effect of over 65% in size
Target sequence (P80244 whole entry, looked up): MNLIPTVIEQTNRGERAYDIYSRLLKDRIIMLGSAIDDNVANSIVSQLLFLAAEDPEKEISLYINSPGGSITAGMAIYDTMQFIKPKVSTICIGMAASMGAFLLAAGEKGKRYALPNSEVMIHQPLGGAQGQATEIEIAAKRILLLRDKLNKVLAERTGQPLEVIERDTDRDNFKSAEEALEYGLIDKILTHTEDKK
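ClpP 10 microg/mL final, pH 8 Tris/KCl buffer with BSA, glycerol, Tween-20; compound pinned in; FRET-FV substrate; RT 20 min; Ex320/Em430; ΔFRET vs ADEP 5.8 microM, DMSO, no enzyme.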
GLP-1R agonist = GLP-1 receptor (human) agonism; P43220; HEK293 GLP-1R CRE-luciferase, luminescence, 4-6 h; cells express a hypersensitive GLP-1R form; Potency, µM (top dose mostly 45.6 µM), inactives show top-dose activation, usual class: activators; 380,000 tested, 0.007% active; AID 624172; note: potency is the fitted concentration of half-maximal effect; % of control where 0% means no effect
Target sequence (P43220 whole entry, looked up): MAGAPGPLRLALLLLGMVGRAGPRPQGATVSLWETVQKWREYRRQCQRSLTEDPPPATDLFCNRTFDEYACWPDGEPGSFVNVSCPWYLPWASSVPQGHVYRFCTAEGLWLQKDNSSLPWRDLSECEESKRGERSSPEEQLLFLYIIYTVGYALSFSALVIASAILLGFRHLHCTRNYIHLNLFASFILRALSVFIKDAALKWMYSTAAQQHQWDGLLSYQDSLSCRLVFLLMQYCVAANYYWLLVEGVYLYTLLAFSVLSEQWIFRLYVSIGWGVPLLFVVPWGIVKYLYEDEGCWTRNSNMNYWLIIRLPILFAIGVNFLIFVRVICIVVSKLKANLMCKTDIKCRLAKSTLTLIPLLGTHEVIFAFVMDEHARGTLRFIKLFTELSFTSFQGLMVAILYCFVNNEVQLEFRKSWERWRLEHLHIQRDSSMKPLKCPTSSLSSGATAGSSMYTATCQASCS
LDHA inh = inhibitors of human lactate dehydrogenase A; P00338; purified LDHA, NADH/diaphorase-resazurin fluorescence; stronger effect = lower value; activity change, % (values are at about 110 or 230 µM); 480,000 tested, 0.15% active; in the data active = activity change below about -30%; inconclusive = mostly about -25% to -30%;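 note: plate controls were DMSO wells for no effect and wells without enzyme for full effect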
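Remaining NADH was detected by diaphorase (0.133 mg/mL) converting 37 µM resazurin to fluorescent resorufin, read at 0 and 20 minutes. The preceding 5-minute room-temperature reaction used 2 nM LDHA, 0.2 mM sodium pyruvate and 0.06 mM NADH at pH 7.4.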
GLP1R inv ag = acts as inverse agonist at human GLP-1 receptor | 410,000 tested, 1.6% active | HEK293 GLP-1R CRE-luciferase, luminescence, 24 h; GLP-1R form is constitutively active | P43220 | AID 624417 | Potency, µM (titrated, usually from 38.3 µM), inactives show at the highest dose activity change, negative = inhibition, usual class: inhibitors; note: potency is the fitted concentration of half-maximal effect; % is set by controls: 0 for no effect and ±100 for the full control effect; nearly all actives have a fitted effect of over 55% in size
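Inverse agonists were sought by their lowering of basal cAMP reporter luciferase output in HEK293 cells stably carrying constitutively active human GLP-1R, after 24 h compound treatment.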
p53 reactivation = re-activators of mutant p53; H1299 p53-A138V BP100-luciferase reporter, luminescence, 24 h; Potency, µM (titrated, usually from 92.2 µM), for the others: top-dose activity change, positive = activation, hits mostly activators; AID 504706; 320,000 tested, 0.063% active; note: potency is the fitted concentration of half-maximal effect; % of control where 0% means no effect; nearly all actives have a fitted effect of over 45% in size
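p53-null H1299 cells stably carrying temperature-sensitive p53-A138V and a BP100-luciferase reporter were pinned with compounds (4-point, 1:5 series) and held 24 hrs at 37 deg C. Luminescence was read 10 min after detection reagent.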
HEK293 tox = cytotoxic in the GLP-1 receptor inverse agonist counter-screen; HEK293 cAMP-luciferase reporter cells, luminescence, 24 h; Potency, µM (series often up to 38.3 µM), for the others: at the highest dose activity change, negative = inhibition, hits mostly inhibitors; 410,000 tested, 0.13% active; AID 624418;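 note: loss of luciferase light is scored as toxicity; potency is the fitted concentration of half-maximal effect; % is set by controls: 0 for no effect and ±100 for the full control effect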
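A 23 nL compound transfer followed 12 hours of cell culture at 37 deg C; exposure then lasted 24 hr. Luciferase assay detection reagent was dispensed and plates read for luminescence after a 12 min room-temperature wait.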
An asterisk follows results filed as active; ? = inconclusive; . = no result shown; ! = not active in a repeat; [ ] = dose if it differs, or a comment. An excerpt weighted towards active compounds, which were near 2.9% of everything screened. Unless noted, calls come from the whole dose curve; as a rule, active = well fitted curve in the direction sought with a large enough effect; inconclusive = small, poorly fitted or top-dose-only effect, or another doubt; inactive = no such curve, though single readings can be large; an effect the other way counts as inactive or inconclusive.

SMILES	ClpP mod	GLP-1R agonist	LDHA inh	GLP1R inv ag	p53 reactivation	HEK293 tox
C/C(CC(=O)Nc1ccc(Cl)c(Cl)c1)=N\NC(N)=S	-1%	-6%	3	11µM*	1%	?
Cc1ccc(NC(=O)COc2cccc(/C=C3\SC(=S)N(CCC(=O)O)C3=O)c2)cc1Cl	0%	6%	-36*	-19%	5%	-21%
COc1ccccc1/C=C/C(=O)OC(C)CN1CCOCC1 (centres undefined)	32µM*	20%	1	-9%	-1%	1%
NC(=O)C(C(=O)/C=C/c1ccc(Cl)cc1)=C1SCCS1	1%	-8%	0	4µM*	?	-28%
CC(C(=O)N1CCCCC1)n1sc2ccccc2c1=O (centres undefined)	-1%	21%	-4	-2%	11µM*	-2%
Fc1ccc(Nc2c(-c3ccco3)nc3ccccn23)cc1	28µM*!	10%	-3	?	.	3%
CC12C(=O)N(c3nccs3)C(=O)C1(C)C1CCC2O1 (centres undefined)	-1%	3%	-6	?	.	?
COc1ccc(S(=O)(=O)n2nc(-n3c(C)ccc3C)c3c(F)cccc32)cc1OC	0%	0%	5	10µM*	-2%	28%
O=C(NCc1ccccc1)[C@@H]1CCCN1C(=O)[C@@H]1CCCN1C(=O)c1cccc2ccccc12	1%	-3%	2	29%	.	-1%
O=C(COC(=O)Cn1cc(C(F)(F)F)ccc1=O)Nc1ccc(Br)cc1F	25µM*	-3%	-4	1%	-5%	0%
CC1(C(=O)Nc2cccc(Br)c2)Cc2ccccc2C(=O)O1 (centres undefined)	1%	-4%	0	?	.	5%
Brc1ccc2nc3c(n2c1)CCCC3	1%	9%	-5	?	3%	-19%
CCOC(=O)CCNC(=O)CCc1nnc(CCCc2ccccc2)o1	.	-1%	1	10%	17%	-5%
COC(=O)CSc1nc2ccccc2c(=O)n1-c1cc(OC)ccc1OC	.	.	13	.	.	.
Cc1nn(C)cc1/C=N/NC(=S)Nc1ccc(Cl)cc1Cl	-1%	-1%	-7	-18%	-6%	-14%
CC(C)CNC(=O)c1ccccc1NC(=O)CCSc1ccccc1	.	25%	0	7.1µM*	2%	-9%
CCc1cc(=O)oc2cc(C)cc(OCC(=O)O)c12	.	.	6	.	.	.
CCCCNC(=O)c1cccc2c(=O)c(C)c(-c3ccccc3)oc12	28µM*	1%	-9	-3%	-4%	2%
Cc1ccccc1Nc1c(-c2ccc(N3CCOCC3)cc2)nc2ccc(Cl)cn12	4%	.	2	10µM*	.	16%
COc1ccc(NC(=O)CSc2nnc(-c3ccccc3Cl)n2Cc2ccco2)c(OC)c1	-3%	-3%	-6	7.1µM*	-4%	-26%
O=C(Nc1ccc(Cl)cc1)Nc1nnc(SCc2ccccc2)s1	-1%	-1%	-6	3%	28µM*	-7%
CC(C#N)Sc1ncnc2sc3c(c12)CCC3 (centres undefined)	0%	27%	-2	38%	-8%	10%
O=C(Nc1cccc2c1CCCC2)c1cc([N+](=O)[O-])ccc1Cl	0%	-7%	-3	3.2µM*	-3%	?
Nc1c(C(=O)Nc2ccccc2)sc2nc(-c3ccco3)ccc12	16µM*	-5%	-13	-30%	4%	192%
CCN(CC)c1ccc(-c2nn3c(-c4n[nH]c5c4CCC5)nnc3s2)cc1	28µM*	7%	1	?	0%	-5%
SMILES	ClpP mod	GLP-1R agonist	LDHA inh	GLP1R inv ag	p53 reactivation	HEK293 tox
Cc1ccc(C(=O)Nc2cc3c(cc2N2CCCCC2)n(C)c(=O)n3C)cc1	-2%	-5%	-1	6%	0%	-9%
COc1cc(NC(=O)CN2CCN(S(=O)(=O)c3ccc(C(C)C)cc3)CC2)cc(OC)c1	-2%	0%	-1	?	3%	-4%
COc1cccc2[nH]c3c(N4CCC(C)CC4)ncnc3c12	14µM*	12%	3	-8%	1%	-15%
CCOC(=O)c1ccc(N2CCN(c3ccccc3F)CC2)c(NC(=O)Nc2cccc(OC)c2)c1	25µM*	-7%	-9	?	-1%	14%
N#CC1(Cc2ccc(Cl)cc2)c2ccccc2C=CN1C(=O)c1ccccc1 (centres undefined)	-3%	-8%	-5	7.9µM*	-2%	15%
Cc1cc(N2CCOCC2)nc2ccc(NC(=O)CCC(=O)N3CCN(c4cccc(C(F)(F)F)c4)CC3)cc12	.	-2%	4	10µM*	20%	-18%
COC(OC)c1nc(SCC(=O)Nc2cccc(Cl)c2)ncc1C(=O)O	-4%	-2%	0	14%	5%	1%
COc1cc(/C=C2/SC(=S)N(Cc3ccccc3)C2=O)ccc1O	.	13%	0	?	21%	?
CCOc1cc(/C=C(\CC(=O)O)c2nc3ccccc3s2)ccc1OC	.	3%	-2	80%	-2%	1%
CCNC(=S)N(Cc1c(C)noc1C)c1ccccc1	-2%	1%	-1	20%	-3%	27%
COc1ccccc1N1CCN(S(=O)(=O)c2cc(-c3cc(C)no3)ccc2C(C)C)CC1	-4%	5%	-1	1µM*	4%	-9%
CCCn1c(O)c(CN2CCCCC2)c(C)c(C#N)c1=O	-20%	4%	20	-1%	-1%	19%
Cc1ccc(C(=O)/C=C/Nc2ccccn2)cc1	-8%	-15%	-12	5.6µM*	.	10%
CCN(CC)C(=O)c1cccc2c(=O)c(C)c(-c3ccccc3)oc12	.	.	8	.	.	.
CC(=O)Nc1ccc(OCC(=O)N2CCC(Cc3ccccc3)CC2)cc1	.	7%	-4	13µM*	-5%	-1%
COc1ccc(-c2nc(CSCC(=O)NCCc3ccccc3)c(C)o2)cc1	32µM*	.	2	?	.	-4%
CCOC(=O)c1cc2c(=O)n3cccc(C)c3nc2n(Cc2ccco2)c1=NC(=O)c1cccnc1	14µM*	0%	0	-1%	-1%	419%
Cc1nnc(NC(=O)c2oc3ccccc3c2C)s1	-1%	9%	-8	8%	?	-5%
CS(=O)(=O)Nc1ccccc1C(=O)Nc1cc(Cl)cc(Cl)c1	14µM*	-14%	-4	?	0%	?
COc1ccc(-c2nc(C#N)c(N3CCCC3)o2)cc1OC	.	.	0	.	.	.
CCC1CCc2sc(C(=O)NCc3cccs3)cc2C1 (centres undefined)	.	.	-1	.	.	.
